The values below come from PubChem BioAssay (EPA / NIEHS).

Where “and” joins values, the source holds several entries; their conditions need not be identical. Identical values can stand only once. Records with an inconclusive call do not appear. Calls of active or inactive are those of the source. Rule for the calls: active = hit-call score of the fitted dose curve at least 0.9, where 1 is the maximum; inconclusive = response in the unintended direction; inactive = score below 0.9.

Chain of Nuclear receptor subfamily 1 group I member 2 (Homo sapiens) (O75469 whole entry, looked up): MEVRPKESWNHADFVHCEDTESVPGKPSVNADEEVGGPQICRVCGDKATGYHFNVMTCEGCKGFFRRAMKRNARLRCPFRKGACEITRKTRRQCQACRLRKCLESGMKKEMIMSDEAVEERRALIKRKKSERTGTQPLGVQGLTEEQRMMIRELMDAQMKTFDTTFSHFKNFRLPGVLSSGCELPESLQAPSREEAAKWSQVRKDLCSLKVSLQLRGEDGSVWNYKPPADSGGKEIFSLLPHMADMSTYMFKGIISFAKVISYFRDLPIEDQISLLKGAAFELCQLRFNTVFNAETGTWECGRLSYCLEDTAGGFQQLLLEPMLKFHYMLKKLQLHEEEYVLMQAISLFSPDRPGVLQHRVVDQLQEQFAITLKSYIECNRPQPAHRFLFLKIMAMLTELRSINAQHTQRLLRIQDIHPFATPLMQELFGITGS

The target of this experiment is Nuclear receptor subfamily 1 group I member 2 (Homo sapiens) (UniProt O75469). In words: NVS_NR_hPXR: NovaScreen (NVS) Nuclear Receptor Binding Assay for human Pregnane X Receptor (PXR) (AID 2283365).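 Note: a drop in FRET signal versus DMSO baseline means the compound binds.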 How it is done:
NVS_NR_hPXR is a biochemical, single-readout assay that uses extracted gene-proteins in a cell-free assay. Measurements were taken 2 hours after chemical dosing in a 384-well plate.NVS_NR_hPXR is one of one assay component(s) measured or calculated from the NVS_NR_hPXR assay. It is designed to make measurements of fluorescent resonance energy transfer, a form of binding reporter, as detected with fluorescent resonance energy transfer signals by Time-Resolved Fluorescence Resonance Energy Transfer (TR-FRET) technology.Data from the assay component NVS_NR_hPXR was analyzed into 1 assay endpoint. This assay endpoint, NVS_NR_hPXR, was analyzed in the positive analysis fitting direction relative to DMSO as the negative control and baseline of activity. Using a type of binding reporter, loss-of-signal activity can be used to understand changes in the binding as they relate to the gene NR1I2. Furthermore, this assay endpoint can be referred to as a primary readout, because the performed assay has only produced 1 assay endpoint. To generalize the intended target to other relatable targets, this assay endpoint is annotated to the nuclear receptor intended target family, where the subfamily is non-steroidal.
Binding assays used specific radioligands (tritiated, iodinated) with non-radioactive competitive displacement ligands in agonist or antagonist protocols (as indicated) and various reference compounds and inhibitors to titrate specific binding to receptors and transporters. Most enzyme assays (CYPs, kinases, phosphatases, proteases, HDACs) used recombinant protein and specific substrates (fluorescence mostly, some colorimetric and radioactive) and inhibitors, followed by a biochemical separation of substrate and product. All assays for the biochemical HTS were initially run in duplicate at a single concentration (10 uM for CYP450 assays and 25 uM for all others). […] Each assay was run with positive and negative controls, and concurrent controls on every plate. The follow-up (secondary) screen tested active chemical-pairs in concentration series, as well as a few additional assays not tested in the primary screen, some selected negative inactives, and several cases re-run in the concentration series for confirmatory purposes.
What is called AC50 is the concentration at which the activity in the assay is half-maximal. With `C=CC(Cl)CCl` (stereo not drawn), the AC50 was 5.06 µM (active).

As to `O=CCCl`, the result was inactive. The same measure, in the same setting: the value for `O=C(CCl)Nc1ccccc1` was “inactive”. On the same count and under the same terms, the value for `CCOP(=S)(OCC)O/N=C(\C#N)c1ccccc1` was “inactive”. Turning to `CCCCCCCCCCCCOS(=O)(=O)O`, the AC50 is 38.1 µM (active) and 17.4 µM (active).

As to `Nc1ncn[nH]1`, the molecule was called inactive.

With `Clc1cccc(Cl)c1Cl`, the result was inactive. For the molecule `CCCCCCCCCCCCc1cccc(S(=O)(=O)O)c1`, the AC50 is 26.6 µM (active). Take `CCC[CH2][Sn]([Cl])([Cl])[CH2]CCC`: the AC50 was 5.56 µM (active).

Consider `O=S1(=O)OC(c2cc(Br)c(O)c(Br)c2)(c2cc(Br)c(O)c(Br)c2)c2ccccc21`, for which the AC50 was 5.92 µM (active). With `O=c1[nH]c(=O)n(Cl)c(=O)n1Cl`, the call was inactive.

With `N#CCC#N`, the outcome was inactive. For `COc1ccc(N)cc1`, the molecule was called inactive. In the case of `COc1nn(C(=O)NS(=O)(=O)c2ccccc2OC(F)(F)F)c(=O)n1C`, the AC50 is 23.4 µM (active).

`O=C(NC(=O)c1c(F)cccc1F)Nc1cc(Cl)c(OC(F)(F)C(F)C(F)(F)F)cc1Cl` (stereo not drawn): the result was inactive. Turning to `O=C(CBr)c1ccc(O)cc1`, the call was inactive.

As to `Nc1ccc(N)cc1`, the AC50 was 25 µM (active).

Regarding `CC(O)(CS(=O)(=O)c1ccc(F)cc1)C(=O)Nc1ccc(C#N)c(C(F)(F)F)c1` (stereo not drawn), the result was inactive.
